Assay results reported in PubChem BioAssay AID1851 (National Center for Advancing Translational Sciences (NCATS), 2009).
Hit rate of the full screen: of about 16,000 compounds, about 2,600 (16%) were called active. Roughly 20% stayed inconclusive and do not appear here. The call rests on the fitted dose curve; in most records, active means well fitted curve in the direction sought with a large enough effect; inconclusive means small, poorly fitted or top-dose-only effect, or effect the other way; inactive means no such curve, though single readings can be large or run the other way. These entries were drawn from the full list.

molecular target: Cytochrome P450 2D6 (Homo sapiens) (UniProt P10635); test: Cytochrome panel assay with activity outcomes; settings: recombinant CYP, pro-luciferin dealkylation, luminescence, p450-cyp2d6; series mostly up to 57.1 µM
Sequence (P10635 whole entry, looked up): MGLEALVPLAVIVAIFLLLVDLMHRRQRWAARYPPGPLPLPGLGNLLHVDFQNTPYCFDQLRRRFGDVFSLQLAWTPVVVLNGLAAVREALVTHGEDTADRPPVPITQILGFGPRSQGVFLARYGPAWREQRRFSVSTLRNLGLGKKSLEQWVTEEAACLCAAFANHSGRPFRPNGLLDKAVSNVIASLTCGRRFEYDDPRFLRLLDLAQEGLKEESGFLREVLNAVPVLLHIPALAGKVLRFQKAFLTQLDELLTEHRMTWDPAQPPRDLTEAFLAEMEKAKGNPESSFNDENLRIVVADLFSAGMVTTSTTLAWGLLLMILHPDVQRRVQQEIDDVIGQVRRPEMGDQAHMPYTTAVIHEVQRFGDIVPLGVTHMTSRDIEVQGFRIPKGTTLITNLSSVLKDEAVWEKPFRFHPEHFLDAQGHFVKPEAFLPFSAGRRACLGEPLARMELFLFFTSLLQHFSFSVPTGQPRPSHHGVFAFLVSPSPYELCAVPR
On the % scale 0 is the no-effect control and ±100 the full control effect.

AC50, inactive:
CCC(CC)C(=O)Nc1cccc(/C(C)=N/NC(=O)c2c(Br)cnn2C)c1
COC(=O)[C@@]1(Cc2ccc(F)cc2)[C@H]2c3cc(C(=O)N4CCCC4)n(CCc4c[nH]c5ccccc45)c3C[C@H]2CN1C(=O)c1ccccc1
COc1ccc2c(C)cc(N3CCOCC3)nc2c1
O=C1c2ccccc2C(=O)N1CC(=O)N1c2ccccc2CCc2ccccc21
CCOc1ccc(NC(=S)NC(=O)/C=C/c2ccc(C)cc2)c([N+](=O)[O-])c1
Cc1ccc(C(=O)Nc2ccc(N3CCOCC3)nc2)cc1
CC(C)c1ccc(C2C(C#N)=C(N)N3C(=C2C#N)Sc2ccccc23)cc1 (configuration not stated)
Cc1ccc(C)c(N2CCN(C(=O)C3CCN(S(=O)(=O)c4cccc5nsnc45)CC3)CC2)c1
Clc1ccc(-c2cc3ccccc3[nH]2)cc1
COCC(=O)N1CCC2(CC1)CCN(c1ncccn1)CC2
NCCCCCCCCCCN
COc1ccc(O)c(/C=N/NC(=O)CSc2nnc(C)n2-c2ccccc2)c1
CC(=O)NCCNc1ncncc1-c1ccc(N(C)C)cc1
Cc1ccccc1N1C(=O)c2cc(S(N)(=O)=O)c(Cl)cc2N[C@H]1C
Cc1ccc(Sc2cc(Cl)nc(N)n2)cc1
CC(C)NC(=O)N1CCC2(CC1)CCN(C(=O)c1ccco1)CC2
Cc1cccc(NC(=O)c2cccc(N3C(=O)C4C5CCC(C5)C4C3=O)c2)c1C (configuration not stated)
CC(C)C(=O)Nc1ccc(C(=O)NNC(=O)CCCOc2ccc(Cl)cc2Cl)cc1
O=C(O)CCCCCCCC(=O)O
CCOC(=O)CC(NC(=O)c1ccc(C)cc1)c1ccc(C)cc1 (configuration not stated)
CN1CCN(c2ncc3nc(-c4ccc(F)cc4)c(=O)n(C4CC4)c3n2)CC1
O=C(O)/C(=C/c1c(C(=O)O)[nH]c2cc(Cl)cc(Cl)c12)c1ccccc1
CC(N)=NCCCC[C@H](N)C(=O)O
c1ccc2c(N3CCOCC3)nc(-c3ccoc3)nc2c1
COc1ncc2nc(-c3ccccc3)c(=O)n(-c3ccccc3)c2n1
CCCn1c(CC)nc([N+](=O)[O-])c1S(=O)(=O)c1ccccc1
COC(=O)c1ccc(OCC2c3cc(OC)c(OC)cc3CCN2C(=O)C2CC2)cc1 (configuration not stated)
COCCn1c(=O)c(C)nc2cnc(Oc3cccc(Cl)c3)nc21
CCOc1nc(N=C(N)N)nc2c(C)cccc12
O=C(O)Cc1ccc2c(c1)N(S(=O)(=O)c1cccc(C(F)(F)F)c1)CC(C(=O)O)O2 (configuration not stated)
Cc1ncc(CO)c(CO)c1O
Cc1onc(-c2c(F)cccc2Cl)c1C(=O)N[C@H]1C(=O)N2[C@H]1SC(C)(C)[C@H]2C(=O)O
COc1cc(Cn2cnnn2)ccc1O
COc1ccc2cc3cc(C(=O)Nc4ccc5c(c4)OCO5)oc3nc2c1
CCOC(=O)c1ccc(NC(=O)C2(c3ccc(OC)cc3)CCOCC2)cc1
COc1ccc(C(=O)NC(=S)NC(C)C)cc1Br
CCOC(=O)C1CCN(C(=O)C2CCN(c3nc4ccc(OC)cc4s3)CC2)CC1
Cc1nn(C)c(Cl)c1NC(=O)OCc1ccc(F)cc1
CC[C@H](C)N(C)C(=O)c1cc2ccccc2c(-c2ccccc2Cl)n1
CCN1C(=O)/C(=C/C=C2/SCCN2C)SC1=S
CSc1nc(C)c2c(n1)N(c1ccc(C(F)(F)F)cc1)CC2
CCCc1nn(-c2ccccc2)c2c1C(c1cccs1)C(C#N)=C(N)O2 (configuration not stated)
Cc1cc(C)c(C#N)c(SCC(=O)C(C)(C)C)n1
Nc1ncncc1-c1ccc([N+](=O)[O-])cc1
COc1cccc(Cn2c(=O)c(CCc3ccccc3)nc3cncnc32)c1
Cc1cc(-c2ccccc2)[nH]c(=O)c1S(=O)(=O)c1ccc(Cl)cc1
COc1ccc2c(c1)-c1ccccc1S(=O)(=O)N2C(C)=O
CCOc1ccc(OCC)c(NC(=O)C2CCCN(S(=O)(=O)c3cccs3)C2)c1 (configuration not stated)
Clc1ccc(Sc2cc(N3CCOCC3)nc(-c3ccccc3)n2)cc1
Cc1ccc(C)c(-c2nn(-c3cc(N4CCN(CCO)CC4)ccc3[N+](=O)[O-])c(=O)c3ccccc23)c1
O=C(Oc1ccccc1)N1CCC2(CC1)CN(c1ccccn1)C2
C=CCn1cc(/C=N\NC(=O)c2cc3c(ccc4ccccc43)o2)c2ccccc21
CCOc1c2ccc(C(=O)NCc3ccccc3OC)cc2nn1CC
CC(O)(P(=O)(O)O)P(=O)(O)O
Cn1cccc1C(=O)N1CCC2(CCCN(Cc3ccc(C#N)cc3)C2)CC1
COc1cccc(CNC(=O)C2CCN(S(=O)(=O)N3CCCCC3)CC2)c1
COc1c(/C=N/Nc2ccc([N+](=O)[O-])cc2[N+](=O)[O-])c(C)nn1-c1ccccc1
O=C(c1cc(C(F)(F)F)cc(C(F)(F)F)c1)N1CCC2(CC1)CN(Cc1ccccc1)C2
CC(C)OCCCN1CN(S(=O)(=O)c2cccc(Cl)c2)c2nc3ccccc3nc21
CC(C)CCNC(=O)C12CN(Cc3ccccc3)CC1C(c1cccc([N+](=O)[O-])c1)=NO2 (configuration not stated)
O=[N+]([O-])c1ccc(CSc2ncnc3c2ncn3[C@@H]2O[C@@H](CO)[C@@H](O)[C@H]2O)cc1
C[C@@H]1Cc2ccccc2N1NC(=O)c1ccc(Cl)c(S(N)=O)c1 (some centres not stated)
Cc1cc(S(=O)(=O)NCCN(C)C)c(C)s1
C[C@@](N)(C(=O)O)c1ccc(P(=O)(O)O)cc1
O=S(=O)(c1ccc(Cl)cc1)c1cnc(-c2cccnc2)nc1-c1ccccc1

AC50, active:
Nc1ccccc1C(=O)/C=C\c1ccc2c(c1)OCO2 3.16 µM
O=S(=O)(c1ccccc1)N1CCC[C@@]2(CCN(C(c3ccccc3)c3ccccc3)C2)C1 0.631 µM
Cc1ccc2nc(N/N=C/c3ccccc3C#N)nc(-c3ccccc3)c2c1 1.26 µM
Cc1cccc(OCCCC(=O)Nc2ccc(N3CCCCC3)cc2)c1 0.891 µM
c1ccc(C2CCC(N3CCC(N4CCCCC4)CC3)CC2)cc1 (configuration not stated) 14.1 µM
Cc1nc2c(O)cccc2c(=O)[nH]1 12.6 µM
COc1ccc(CN2CN=C(Nc3nc4ccccc4s3)NC2)cc1 7.94 µM
CN(CCCNC(=O)C1CCN(S(=O)(=O)c2cccc3nsnc23)CC1)Cc1ccccc1 5.01 µM
CCOC(=O)c1ccc(S(=O)(=O)Nc2ccc3cn[nH]c3c2)cc1 12.6 µM
Cc1cccc(CNc2nc(-c3ccccc3CN(C)C)nc3ccccc23)c1 12.6 µM
CN(C)Cc1ccccc1-c1nc(NCc2ccccc2)c2ccccc2n1 20 µM
CN(C)Cc1ccccc1-c1ccc2ncnc(NC3CCNCC3)c2c1 10 µM
S=C(NCc1ccco1)N1CCN(Cc2ccco2)CC1 7.94 µM
COc1ccccc1CNc1ncncc1-c1ccoc1 20 µM
CCn1c(SCC(=O)c2ccc(OC)cc2)nnc1C1CC1 14.1 µM
CN(C)c1ncc2nc(-c3ccccc3)c(=O)n(CCC#N)c2n1 1 µM
Cn1cnc2c(NCc3ccccc3)nc(NCCO)nc21 1.26 µM
O=C(c1cccc(F)c1)N1CCC2(CCCN(Cc3ccncc3)C2)CC1 7.94 µM
CCCCCCCCC(=O)NCc1cc(OC)c(O)cc1I 7.94 µM
O=C(N/N=C/c1c[nH]c2ccc(Br)cc12)c1ccn(Cc2ccc(Cl)cc2)n1 12.6 µM

activity, negative = inhibition, inactive:
CSc1cccc(NC(=O)OC2CCCCCCCCCCC2)c1 10.7% [at 11.4 µM]
C=CC[C@@H]1C=C[C@H](ON=C(C)C)[C@H](CO)O1 9.56% [at 11.4 µM]
CC(C)(C)COS(=O)OCC(C)(C)C -1.05% [at 11.4 µM]
N=C(N)SCCc1ccncc1 -9.64% [at 11.4 µM]
CCN1CCC[C@H]1CNC(=O)c1cc(S(N)(=O)=O)ccc1OC -18.3% [at 25.6 µM]
Nc1nc(-c2cc(-c3cccc4ccccc34)nc(N)n2)cc(-c2cccc3ccccc23)n1 -0.19% [at 11.4 µM]
N#C[C@@H](N=Nc1ccccc1C(=O)O)C(N)=O -0.182% [at 11.4 µM]
O=C1c2ccccc2-c2ccc(N(Cc3ccc(Br)cc3)Cc3ccc(Br)cc3)cc21 -1.8% [at 11.4 µM]
C#CCCCO/N=C1/C[C@@H](O)[C@@H](O)[C@@H]2[C@H]3C(=O)N(c4ccc(F)cc4F)C(=O)[C@@H]3CC[C@@H]12 8.28% [at 11.4 µM]
CC(=O)OC[C@@H]1O[C@H](C/C=N\OCC[C@H]2C=C[C@H](OC(C)=O)[C@@H](COC(C)=O)O2)C=C[C@@H]1OC(C)=O -6.46% [at 11.4 µM]
CCOc1ccccc1/C=C(\C#N)C(N)=O 1.77% [at 11.4 µM]
CCCNC(=O)OC[C@@H]1O[C@H](CCO/N=C\c2ccc(C(=O)N3[C@H](c4ccc(C)cc4)[C@@H](C)CC[C@H]3C(=O)OC)cc2)C=C[C@@H]1Oc1ccc(OC)cc1 9.53% [at 11.4 µM]
O=C(Cn1ccc(=O)[nH]c1=O)Nc1ccc(C(=O)O)c(O)c1 -2.13% [at 11.4 µM]
Cn1c(=O)c2[nH]c(CCS)nc2n(C)c1=O 4.9% [at 11.4 µM]
C=C1C=C(Br)C2(OCCCO2)[C@H]2OC12 (some centres not stated) 3.88% [at 11.4 µM]
CNC[C@@H](SC)c1ccc(O)c(O)c1 2.56% [at 11.4 µM]
NNS(=O)(=O)c1cc(C(=O)O)cc(C(=O)O)c1 5.99% [at 11.4 µM]
